Assay outcomes as filed in PubChem BioAssay.
Sm TGR inh: inhibitors of Schistosoma mansoni thioredoxin glutathione reductase | purified TGR, DTNB reduction, TNB absorbance 405 nm | Potency, µM (top dose mostly 114 µM), hits mostly inhibitors | hit rate 3% among 360,000 | AID 485364; note: nearly all actives have a fitted effect of over 60% in size
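TGR 20 nM + NADPH 100 uM (dispensed conc.), cpd preinc 15 min RT; start with NADPH (500 uM addition) then DTNB (15 mM addition). Kinetic TNB absorbance, 405 nm filter. Four-parameter Hill fit across titration.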
FBPA Giardia inh: blocks Giardia fructose-bisphosphate aldolase activity | A8B2U2 | purified Giardia FBPA | Potency, µM (highest dose often 59.6 µM), usual class: inhibitors | hit rate 0.71% among 290,000 | AID 2451; note: nearly all actives have a fitted effect of over 55% in size
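40 nM FBPA preincubated 10 min at RT with compound (up to 57.5 uM final), then substrate plus GAPDH/TPI/NAD/arsenate coupling and diaphorase/resazurin added. Fluorescence read after 20 min at RT, 525/598 nm.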
Tb PYK inh: inhibitors of Trypanosoma brucei pyruvate kinase; TbPYK enzyme, Kinase-Glo Plus ATP luminescence, 45 min; Potency, µM (top dose mostly 76.8 µM), actives largely listed as inhibitors; hit rate 0.12% among 410,000; note: nearly all actives have a fitted effect of over 50% in size
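Quantitative HTS: titrated library compounds versus trypanosomal pyruvate kinase in TEA buffer (pH 7.2) containing KCl, MgCl2, BSA and Tween-20. Reactions were initiated with ADP, 130 uM final. Kinase-Glo Plus luminescence was read after 45 min at RT.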
LmPK inh: LmPK (Leishmania mexicana) enzyme inhibition | purified LmPK, Kinase-Glo ATP luminescence, 1 h | Potency, µM (doses to about 57.5 µM), most hits filed as inhibitors | hit rate 0.37% among 290,000
Target sequence (Q27686 whole entry, looked up): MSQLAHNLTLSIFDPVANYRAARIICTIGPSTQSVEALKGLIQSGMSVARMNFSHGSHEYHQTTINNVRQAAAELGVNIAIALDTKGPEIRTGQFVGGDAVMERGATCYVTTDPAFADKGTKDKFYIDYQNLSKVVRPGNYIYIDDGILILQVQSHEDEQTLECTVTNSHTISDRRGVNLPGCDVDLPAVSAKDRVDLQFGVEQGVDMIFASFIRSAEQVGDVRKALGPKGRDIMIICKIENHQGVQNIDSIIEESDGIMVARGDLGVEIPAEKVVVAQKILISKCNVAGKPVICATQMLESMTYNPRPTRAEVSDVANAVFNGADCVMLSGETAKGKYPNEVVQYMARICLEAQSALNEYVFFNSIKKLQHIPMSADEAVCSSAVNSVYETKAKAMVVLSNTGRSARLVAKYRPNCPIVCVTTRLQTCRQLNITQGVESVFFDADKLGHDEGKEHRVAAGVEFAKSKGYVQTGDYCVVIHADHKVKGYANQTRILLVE
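Kinase-Glo luminescence read after 1 h RT reaction of 0.1 nM LmPK with 0.5 mM PEP and 0.1 mM ADP. Activity scaled between uninhibited and enzyme-free controls.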
CHX counter: counter-screen for Shiga toxin inhibitors: cycloheximide protein synthesis inhibition; cell reporter, cycloheximide protein synthesis inhibition counterscreen; max response, %; hit rate 12% among 300,000; AID 2314; in the data active = max response mostly above about 13%, no sharp cut-off; inactive = mostly below about 14%; note: read at 38.3 µM for the half of the compounds with a filed dose
Shiga inhibitor: blocks Shiga toxin action in Vero cells; Vero cells, Shiga toxin protein synthesis inhibition reporter; inhibition, % at 38.7 µM; hit rate 9.2% among 290,000; AID 2315; in the data active = inhibition mostly above about 28%, no sharp cut-off; inactive = mostly below about 43%
Each line names hits and unclear results; the compound was inactive in the other large screens. Shown is part of a subset that was picked to be rich in hits. Unless noted, calls come from the whole dose curve; as a rule, active = well fitted curve in the direction sought with a large enough effect; inconclusive = small, poorly fitted or top-dose-only effect, or another doubt; inactive = no such curve, though single readings can be large; an effect the other way counts as inactive or inconclusive.

Cn1c(SCc2ccc(F)cc2)nc2ccc(C(=O)NCc3ccccc3)cc21	none (no result: FBPA Giardia inh, LmPK inh, CHX counter, Shiga inhibitor)
OC(c1ccc(F)cc1)c1nc(-c2cncnc2)cs1 (stereo unspecified)	none (no result: Sm TGR inh, FBPA Giardia inh, LmPK inh, CHX counter, Shiga inhibitor)
CN(CC(=O)Nc1nc2ccccc2s1)S(=O)(=O)c1ccccc1	CHX counter 29, Shiga inhibitor 61
Oc1cccc2ccc(/C=C/c3ccccc3Cl)nc12	CHX counter 40, Shiga inhibitor 72
COc1ccc(-c2cc3nc(C)c(CCC(=O)Nc4ccccc4C(C)=O)c(C)n3n2)c(OC)c1	none (no result: FBPA Giardia inh, LmPK inh, CHX counter, Shiga inhibitor)
CCCCCc1c2c(cc(O)c1C(=O)O)OC(=O)c1c(cc(OC)cc1C(=O)CCCC)O2	Sm TGR inh 40µM
O=C(CSc1nnc2sc3ccccc3n12)c1ccco1	Sm TGR inh inconclusive, CHX counter 40, Shiga inhibitor 100
O=C(O)c1ccccc1SCc1cn2ccccc2n1	FBPA Giardia inh inconclusive
O=c1c(-c2ccc(F)cc2)[n+]([O-])c2ccccc2n1OCc1ccccn1	Tb PYK inh inconclusive (no result: Sm TGR inh)
CCCCCC(=O)N/N=C/c1ccccc1[N+](=O)[O-]	CHX counter 19
CCOC(=O)C(C(=O)OCC)C(C(=O)OCC)N1CCOCC1 (stereo unspecified)	Sm TGR inh 0.63µM, Tb PYK inh inconclusive
Cn1c(=O)nc2n(-c3ccc(Cl)c(Cl)c3)c3cc(Cl)ccc3cc-2c1=O	none (no result: FBPA Giardia inh, LmPK inh, CHX counter, Shiga inhibitor)
CCOc1cc(-c2cc(N)n[nH]2)cc(OCC)c1OCC	none
COc1ccccc1CCC(=O)OCC(=O)Nc1c(C)nn(-c2ccccc2)c1C	none (no result: FBPA Giardia inh, LmPK inh, CHX counter, Shiga inhibitor)
CCCCOC(=O)c1ccc(OC(=O)c2cccnc2)cc1	CHX counter 23.5, Shiga inhibitor 33.4
O=S(=O)(/N=C(/Nc1ccccn1)c1ccccc1)c1ccccc1	none
Cc1cccc(C(=O)Oc2ccc(/C=N/O)cc2)c1	CHX counter 48, Shiga inhibitor 45
Cc1cc(N)n(-c2ccccc2)n1	none
Cc1cccc(/C=N/NC(=O)C[n+]2ccccc2)c1	none (no result: FBPA Giardia inh, LmPK inh, CHX counter, Shiga inhibitor)
CCN(CC)c1ccc(CNc2nc3ccccc3n2C)cc1	Shiga inhibitor 44
CCCCOC(=O)c1cccc(NC(=O)CCC(=O)O)c1	none
C/C(=N/OC(=O)c1c(F)cccc1F)c1nccs1	LmPK inh 12.6µM
CCOC(=O)C1C(=O)C=C(c2ccc(C)cc2)CC1c1ccco1 (stereo unspecified)	CHX counter 21.0, Shiga inhibitor 53.7
CCN(CC)C(CNC(=O)c1cc(=O)[nH]c2ccccc12)c1ccccc1Cl (stereo unspecified)	none (no result: FBPA Giardia inh)
COc1ccc(/C=N/NC(=O)c2ccccc2O)cc1Cn1cc([N+](=O)[O-])cn1	CHX counter 24
Fc1ccc(CNc2ccccn2)cc1	CHX counter 20, Shiga inhibitor 26
O=C(Nc1cccc(NC(=O)c2ccco2)c1)c1ccccc1	none (no result: FBPA Giardia inh)
Cc1cc(N(CCO)CCO)ccc1N=Nc1cc(F)ccc1F	CHX counter 41, Shiga inhibitor 118
O=C(NC1CCCCC1)C1CCN(c2ncccn2)CC1	none
Cc1cc(C)c(S(=O)(=O)Nc2ccc(N(C)C)cc2)c(C)c1-n1cnnn1	CHX counter 43, Shiga inhibitor 76
CN1CC[C@@]2(CCCN(C(=O)c3cccc(F)c3)C2)C1	none (no result: Sm TGR inh, LmPK inh, CHX counter, Shiga inhibitor)
COc1ccccc1CNC(=O)c1ccc(-c2nc(CS(=O)(=O)c3ccc(C)cc3)c(C)o2)cc1	none (no result: FBPA Giardia inh, LmPK inh, CHX counter, Shiga inhibitor)
Cc1snc(SCC(=O)c2ccc([N+](=O)[O-])cc2)c1C#N	FBPA Giardia inh inconclusive, Tb PYK inh 35µM, CHX counter 30, Shiga inhibitor 64
COc1ccc(S(=O)(=O)Nc2nnc(Cc3ccc(OC)c(OC)c3)s2)cc1	FBPA Giardia inh inconclusive, CHX counter 9.2
CCCC[C@@H]1CC2=C(C(=O)OC(C)(C)O2)[C@H](c2ccc(C(C)C)cc2)O1	none (no result: Sm TGR inh, FBPA Giardia inh, LmPK inh, CHX counter, Shiga inhibitor)
Cc1cccc(Nc2nc(N)nc(CCl)n2)c1	Sm TGR inh 14µM, CHX counter 61, Shiga inhibitor 77
Cc1[nH]nc(SCC(=O)N2CCCCC2)c1[N+](=O)[O-]	CHX counter 23
Cc1cccc(Cc2c(C)nc3nc(SCC(=O)NCc4ccc(F)cc4)nn3c2C)c1	none (no result: FBPA Giardia inh, LmPK inh, CHX counter, Shiga inhibitor)
COCCn1c(=NC(=O)/C=C/c2ccccc2)sc2cc(NC(C)=O)ccc21	none
COc1ccccc1-c1noc(-c2ccc(N3CCN(c4ccccc4)CC3)c([N+](=O)[O-])c2)n1	none (no result: FBPA Giardia inh, LmPK inh, CHX counter, Shiga inhibitor)
